Source: PubChem (Broad Institute)
aSyn UTR act – Activators via SNCA 5'UTR binding, MLPCN; alpha-synuclein 5'UTR reporter, activators screen; activity score, % (tested at 7.5 µM), hits read low; 300,000 compounds, 7.1% hits; AID 1814; in the data active = activity score below about -60%
* = called active by the depositor. Only a sample is shown.

SMILES | aSyn UTR act
O=C1C(Cl)=C(Nc2ccccc2O)C(=O)N1c1ccccc1 | -94*
COC(=O)Nc1nnc(/C=C/c2ccc(OC)cc2)s1 | -109*
O=C(Nc1cccnc1)Nc1ccc(Br)cc1Cl | -68*
S=c1[nH]nc(-c2ccc(Cl)cc2Cl)n1-c1ccccc1 | -199*
COc1ccc(-c2coc3cc(O)ccc3c2=O)cc1 | -134*
COC(=O)Cc1ccc(NC(=O)c2cccs2)cc1 | -159*
O=C(O)CCSc1nnc(-c2ccc3c(c2)OCO3)o1 | 67
CC1(C)Cc2c(sc(NC(=O)COc3ccc(Cl)cc3Cl)c2C(N)=O)C(C)(C)N1 | 62
Oc1ccc(-c2nccc(-c3ccc(F)cc3)n2)cc1 | -144*
COc1cc(/C=N/N=C2/NC(=O)C(CC(=O)O)S2)ccc1OCc1ccc(Cl)cc1 (stereo not given) | -149*
COc1cccc(N2CCN(C(=O)c3ccc(CS(=O)c4ccccc4Cl)o3)CC2)c1 (stereo not given) | 110
CCN(CC)c1ccc(/C=N/NC(=O)Nc2ccccc2)cc1 | -150*
CN(C)/C=N/c1c(C#N)cnn1-c1nc2ccccc2s1 | -96*
NC(=O)c1c(NC(=O)c2cccs2)sc2c1CCCCCC2 | -122*
O=C(N/N=C/c1cccc(OC(=O)c2ccco2)c1)c1ccc(F)cc1 | -104*
C/C(=N\NC(=O)c1cccc(F)c1)c1cccc(NC(=O)c2ccc(F)cc2)c1 | -72*
CC(C)(C)NC(=O)Nc1ccc2nccnc2c1 | -96*
CC(=O)Nc1ccc(NC(=O)c2ccco2)cc1 | -71*
CCC(=O)Nc1ccc2c(c1)ncn2-c1ccccc1 | -75*
Cc1ccc(C(=O)/C=C\C(=O)c2ccc(C)cc2)cc1 | -63*
CCOC(=O)c1ccc(NC(=O)c2nc(S(=O)(=O)Cc3ccccc3)ncc2Cl)cc1 | 54
Brc1c(CSc2nc3ccccc3s2)nc2ncccn12 | -110*
CC(C)(C)c1cc(NC(=O)Nc2ccccc2)no1 | -197*
O=C(Cc1ccccc1[N+](=O)[O-])OCC(=O)c1c[nH]c2ccccc12 | -69*
N#C/C(=C\c1cccc([N+](=O)[O-])c1)c1ccccn1 | -67*
SMILES | aSyn UTR act
Cc1ccsc1/C=N/NC(=O)c1cc(-c2ccncc2)nc2ccccc12 | 67
COc1ccc(CC2(CO)COc3ccccc3C2=O)cc1 (stereo not given) | -64*
Cc1ccc(OCC(=O)N/N=C/c2cn(Cc3ccccc3)c3ccccc23)cc1 | 60
Cc1nc(N)sc1-c1csc(Nc2cccc(O)c2)n1 | -79*
CCCCN(CC)CCNC(=O)c1cc2c(-c3ccccc3F)nn(C)c2s1 | -75*
Cc1ccc(OCCOc2ccc(Cl)cc2Cl)c([N+](=O)[O-])n1 | -88*
O=C(Cc1nc2ccccc2s1)c1ccc(O)cc1O | -147*
O=C(Nc1ccc(-c2noc(-c3ccccc3F)n2)cc1)c1cccs1 | -77*
O=C(Nc1ccccc1)OCc1cc(-c2ccccc2Cl)on1 | -160*
Cn1cc(C(=O)C(=O)NC2CCCCC2)c2ccccc21 | -68*
COc1cccc(OCc2cc(C(=O)N(C)Cc3nccn3C)no2)c1 | -142*
Cc1ccc(/C=c2/sc3n(c2=O)CCCN=3)o1 | -143*
N#Cc1c(NC(=O)c2cnccn2)sc2c1CCCC2 | -128*
COc1ccc(OCc2csc(N)n2)cc1 | -117*
COc1ccc(-c2nc3c4ccccc4ccn3c2CN2CCOCC2)cc1OC | -95*
O=C(Nc1ccccc1)O/N=C/c1ccc(F)cc1 | -189*
O=C(NC1CCCCC1)c1cc(-c2ccco2)on1 | -128*
Cc1ccc(-c2cc(C(=O)NCc3ccco3)no2)cc1 | -154*
CCOC(=O)CNc1c(-c2ccc(OC)cc2)nc2ccc(Cl)cn12 | -127*
COc1ccc(C(=O)N/N=C/c2c[nH]c3ccccc23)cc1 | -70*
Cc1cccc(Nc2nc(-c3ccc4c(c3)OCCO4)cs2)c1 | -203*
CCOC(=O)Nc1ccc2nc3n(c(=O)c2c1)CCCCC3 | -79*
CCOC(=O)N/N=C/C=C/c1ccccc1 | -105*
C/C(NC(=O)c1ccccc1F)=C1\C(=O)C[C@@H]2[C@H]1C2(C)C | -174*
CCc1ccc(Nc2ncccc2C#N)cc1 | -68*
SMILES | aSyn UTR act
COc1cc(CNc2ccccc2SC)ccc1O | -72*
Oc1ccc(/C=N/Nc2ccc(Cl)nn2)cc1O | -134*
CCCC(=O)Nc1ccc2oc(-c3ccc(OC)c(Br)c3)nc2c1 | -118*
Nc1ccc(SC(F)(F)F)cc1 | -70*
O=C(NN(c1ccccc1)c1ccccc1)c1ccc([N+](=O)[O-])o1 | -83*
CCOc1ccc(N(CC(=O)Nc2ccccc2C)S(=O)(=O)c2c(C)noc2C)cc1 | 59
Cc1ccc(S(=O)(=O)Nc2cc(Cl)c(O)c3ncccc23)cc1 | 77
O=C(NC(=S)Nc1ccc(Cl)cn1)C12CC3CC(CC(C3)C1)C2 | -162*
O=C(CNCc1ccccc1)Nc1ccc(Cl)cc1 | -82*
COc1ccc(/C=C/C(=O)C2C(=O)C=C(C)OC2=O)cc1O (stereo not given) | -243*
CC(=O)Nc1cccc(-c2csc(Nc3ccccn3)n2)c1 | -120*
CN1CCN(C(=O)/C=C/c2c(F)cccc2Cl)CC1 | -68*
Cc1ccc(C(=O)CC(=O)c2cc(Cl)ccc2O)cc1 | -151*
CC(C)(C)c1nnc(N/N=C/c2ccccc2O)n(N)c1=O | 110
O=C(Cn1cnc2c(oc3nc4c(cc32)CCCC4)c1=O)Nc1cccc(Cl)c1 | 66
Cc1ccc(NC(=O)NCC(c2ccccc2)N(C)C)cc1 (stereo not given) | -107*
CCN(Cc1cnn(C)c1)C(=O)c1cc(COc2ccc3c(c2)CCCC3)on1 | -73*
CCCCCCc1ccc(-c2ncc(N)cn2)cc1 | -68*
Cc1cccc(Nc2nn3c(=O)c4ccccc4nc3s2)c1 | -160*
CC(C)(C)C1CCC(=O)N(CCOc2ccccc2)CC1 (stereo not given) | -101*
COC(=O)c1cn[nH]c1NC(=S)Nc1ccc(C)cc1Cl | -127*
CC(=O)Nc1cccc(-c2csc(Nc3cc(C)ccn3)n2)c1 | -63*
Cc1cc(C(=O)N/N=C/C(Cl)=C/c2ccccc2)c(C)o1 | -67*
c1cncc(-c2nc3ccccc3s2)c1 | -148*
O=c1c2ccccc2ncn1CCOc1ccccc1[N+](=O)[O-] | -63*
SMILES | aSyn UTR act
Cc1ccccc1-c1cc(-c2ccccc2O)n[nH]1 | -183*
CCc1ccc(C(=O)CSc2ncn[nH]2)cc1 | -115*
O=C(c1csc(Nc2ccccc2Cl)n1)N1CCCC1 | -117*
O/N=C/c1ccc(OCc2ccccc2F)c(Cl)c1 | -92*
O=C(Nc1ccccc1)C1=C[C@H](c2ccc3c(c2)OCO3)C[C@H](OCCCCO)O1 | -89*
Cn1c(=O)n(CCOc2ccccc2Cl)c2ccccc21 | -99*
O=C(Nc1cc(S(=O)(=O)N2CCCCC2)ccc1Cl)c1ccccc1NS(=O)(=O)c1ccc(F)cc1 | 63
COc1ccc(NC(=S)NC(=O)c2ccc(Br)o2)cc1 | -107*
CCN(CC)CCCC(C)NC(=O)c1c(NC(=O)c2ccccc2)sc2c1CCCC2 (stereo not given) | -79*
Cc1ccc2nc(NC(=S)NC(=O)c3cccs3)sc2c1 | -104*
CSc1ccccc1C(=O)Nc1ccc2c(c1)OCCO2 | -65*
C/C(CC(=O)Nc1ccc(OCc2ccccc2)cc1)=N\NC(=O)C(=O)Nc1ccc(C)c(Cl)c1 | -69*
O=C(Nc1ccc2oc(-c3ccccc3)nc2c1)c1ccccc1F | -257*
Cc1ccc(NC2Nc3cc(C)nn3S2)c(C)c1 (stereo not given) | -138*
CCCOc1ccc(C(=O)NNC(=S)NC(=O)c2ccccc2)cc1 | 80
O=C(Nc1ccc2ccccc2c1)c1cccnc1 | -161*
